Experimental data reported in the supplement of paper PMC11732987, “Enantioselective OTUD7B fragment discovery through chemoproteomics screening and high-throughput optimisation” (Communications Chemistry, 2025).

Key:
Assay in all cases: log2 ratio of Biotin-Ahx-Ub-VS probe labelling (fragment/DMSO); higher = less target engagement (more negative = stronger competition), active = hit call of the paper (q ≤ 0.05, log2 ratio ≤ -1)
Conditions in all cases: compound concentration: 200 uM; treatment time: 3 h
USP42 = molecular target: T1, USP42 (UniProt Q9H9J4)
T1 sequence (whole entry): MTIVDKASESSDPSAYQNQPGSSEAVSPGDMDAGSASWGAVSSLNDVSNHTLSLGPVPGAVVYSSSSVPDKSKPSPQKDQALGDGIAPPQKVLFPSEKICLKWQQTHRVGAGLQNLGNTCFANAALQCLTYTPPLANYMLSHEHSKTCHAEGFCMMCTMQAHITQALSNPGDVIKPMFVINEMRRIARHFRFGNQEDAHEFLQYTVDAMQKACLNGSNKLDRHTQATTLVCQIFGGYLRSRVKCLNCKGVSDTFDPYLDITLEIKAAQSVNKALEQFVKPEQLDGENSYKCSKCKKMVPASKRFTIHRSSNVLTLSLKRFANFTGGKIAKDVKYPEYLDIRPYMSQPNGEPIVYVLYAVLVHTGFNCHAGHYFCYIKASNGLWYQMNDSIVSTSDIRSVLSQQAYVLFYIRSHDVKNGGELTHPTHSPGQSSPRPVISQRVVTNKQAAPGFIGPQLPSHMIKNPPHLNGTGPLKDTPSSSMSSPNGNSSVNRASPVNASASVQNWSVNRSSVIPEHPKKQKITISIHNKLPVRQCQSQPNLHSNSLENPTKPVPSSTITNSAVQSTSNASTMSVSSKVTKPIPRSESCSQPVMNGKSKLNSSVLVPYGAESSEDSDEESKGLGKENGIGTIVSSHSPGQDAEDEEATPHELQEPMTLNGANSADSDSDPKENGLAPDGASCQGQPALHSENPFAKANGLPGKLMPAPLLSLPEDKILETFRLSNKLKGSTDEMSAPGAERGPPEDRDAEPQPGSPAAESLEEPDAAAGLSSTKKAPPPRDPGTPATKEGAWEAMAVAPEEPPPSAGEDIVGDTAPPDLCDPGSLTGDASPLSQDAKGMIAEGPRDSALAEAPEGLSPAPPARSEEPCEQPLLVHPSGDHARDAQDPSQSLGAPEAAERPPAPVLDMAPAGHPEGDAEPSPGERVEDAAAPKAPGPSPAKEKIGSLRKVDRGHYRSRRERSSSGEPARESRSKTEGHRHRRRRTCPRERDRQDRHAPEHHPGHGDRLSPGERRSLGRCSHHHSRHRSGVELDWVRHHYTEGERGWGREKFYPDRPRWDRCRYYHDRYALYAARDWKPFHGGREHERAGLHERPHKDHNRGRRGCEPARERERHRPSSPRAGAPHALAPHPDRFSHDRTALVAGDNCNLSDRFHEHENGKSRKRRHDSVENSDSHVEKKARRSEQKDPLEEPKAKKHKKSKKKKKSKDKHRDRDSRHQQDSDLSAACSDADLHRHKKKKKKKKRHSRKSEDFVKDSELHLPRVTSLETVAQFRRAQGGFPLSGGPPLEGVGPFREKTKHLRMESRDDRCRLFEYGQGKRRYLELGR
Summary of the method: (§1)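 Using Biotin-Ahx-Ub-VS at 0.5 µM final for 1 h, DUBs were labelled in HEK293T lysate (495 µg per sample) that had first been treated in triplicate with fragment at 200 µM or vehicle for 3 h. NeutrAvidin enrichment, LysC and trypsin digestion and diaPASEF LC-MS/MS followed. Spectronaut label-free quantities were global-median-normalised. Values are average log2 fragment/vehicle ratios by unpaired t-test, using proteins with ≥2 unique peptides.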

USP46 = USP46 (UniProt P62068)
Summary of the method: as §1

USP47 = molecular target: T2, USP47 (UniProt Q96K76)
T2 sequence (whole entry): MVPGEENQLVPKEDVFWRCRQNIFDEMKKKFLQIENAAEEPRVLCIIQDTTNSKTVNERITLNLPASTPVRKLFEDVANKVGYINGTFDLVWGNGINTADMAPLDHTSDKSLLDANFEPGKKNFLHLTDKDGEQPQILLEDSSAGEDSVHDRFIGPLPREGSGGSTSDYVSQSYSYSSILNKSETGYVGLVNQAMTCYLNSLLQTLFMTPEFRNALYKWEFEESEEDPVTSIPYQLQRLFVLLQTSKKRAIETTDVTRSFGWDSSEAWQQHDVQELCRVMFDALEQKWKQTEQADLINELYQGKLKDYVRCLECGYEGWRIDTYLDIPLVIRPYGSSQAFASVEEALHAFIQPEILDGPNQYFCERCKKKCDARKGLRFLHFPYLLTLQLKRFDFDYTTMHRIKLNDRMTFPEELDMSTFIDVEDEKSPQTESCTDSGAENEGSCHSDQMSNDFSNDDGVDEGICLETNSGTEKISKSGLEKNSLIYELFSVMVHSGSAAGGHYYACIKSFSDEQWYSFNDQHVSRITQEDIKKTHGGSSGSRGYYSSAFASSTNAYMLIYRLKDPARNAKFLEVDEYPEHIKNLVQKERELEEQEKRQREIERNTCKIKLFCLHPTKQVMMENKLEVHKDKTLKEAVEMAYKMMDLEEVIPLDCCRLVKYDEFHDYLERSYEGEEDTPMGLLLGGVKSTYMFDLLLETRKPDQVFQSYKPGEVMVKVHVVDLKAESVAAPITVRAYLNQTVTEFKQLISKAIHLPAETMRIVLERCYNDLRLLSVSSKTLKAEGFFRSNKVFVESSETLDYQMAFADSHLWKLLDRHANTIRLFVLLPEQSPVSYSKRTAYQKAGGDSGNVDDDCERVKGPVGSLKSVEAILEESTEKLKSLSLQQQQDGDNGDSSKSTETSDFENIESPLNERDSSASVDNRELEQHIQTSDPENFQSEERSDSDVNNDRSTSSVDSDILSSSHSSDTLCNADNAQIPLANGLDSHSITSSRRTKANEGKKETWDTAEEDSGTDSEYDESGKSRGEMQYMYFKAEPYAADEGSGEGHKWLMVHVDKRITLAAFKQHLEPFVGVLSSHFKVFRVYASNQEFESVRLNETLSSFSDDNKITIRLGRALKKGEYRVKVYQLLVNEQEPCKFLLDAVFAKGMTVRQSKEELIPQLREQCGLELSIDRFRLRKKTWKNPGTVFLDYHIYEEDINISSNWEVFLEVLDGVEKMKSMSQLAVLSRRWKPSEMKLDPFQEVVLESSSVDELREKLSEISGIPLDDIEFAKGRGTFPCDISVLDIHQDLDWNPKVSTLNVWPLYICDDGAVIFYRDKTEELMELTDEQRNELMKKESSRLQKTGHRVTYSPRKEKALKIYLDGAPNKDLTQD
Summary of the method: as §1

USP48 = molecular target: T3, USP48 (UniProt Q86UV5)
T3 sequence (whole entry): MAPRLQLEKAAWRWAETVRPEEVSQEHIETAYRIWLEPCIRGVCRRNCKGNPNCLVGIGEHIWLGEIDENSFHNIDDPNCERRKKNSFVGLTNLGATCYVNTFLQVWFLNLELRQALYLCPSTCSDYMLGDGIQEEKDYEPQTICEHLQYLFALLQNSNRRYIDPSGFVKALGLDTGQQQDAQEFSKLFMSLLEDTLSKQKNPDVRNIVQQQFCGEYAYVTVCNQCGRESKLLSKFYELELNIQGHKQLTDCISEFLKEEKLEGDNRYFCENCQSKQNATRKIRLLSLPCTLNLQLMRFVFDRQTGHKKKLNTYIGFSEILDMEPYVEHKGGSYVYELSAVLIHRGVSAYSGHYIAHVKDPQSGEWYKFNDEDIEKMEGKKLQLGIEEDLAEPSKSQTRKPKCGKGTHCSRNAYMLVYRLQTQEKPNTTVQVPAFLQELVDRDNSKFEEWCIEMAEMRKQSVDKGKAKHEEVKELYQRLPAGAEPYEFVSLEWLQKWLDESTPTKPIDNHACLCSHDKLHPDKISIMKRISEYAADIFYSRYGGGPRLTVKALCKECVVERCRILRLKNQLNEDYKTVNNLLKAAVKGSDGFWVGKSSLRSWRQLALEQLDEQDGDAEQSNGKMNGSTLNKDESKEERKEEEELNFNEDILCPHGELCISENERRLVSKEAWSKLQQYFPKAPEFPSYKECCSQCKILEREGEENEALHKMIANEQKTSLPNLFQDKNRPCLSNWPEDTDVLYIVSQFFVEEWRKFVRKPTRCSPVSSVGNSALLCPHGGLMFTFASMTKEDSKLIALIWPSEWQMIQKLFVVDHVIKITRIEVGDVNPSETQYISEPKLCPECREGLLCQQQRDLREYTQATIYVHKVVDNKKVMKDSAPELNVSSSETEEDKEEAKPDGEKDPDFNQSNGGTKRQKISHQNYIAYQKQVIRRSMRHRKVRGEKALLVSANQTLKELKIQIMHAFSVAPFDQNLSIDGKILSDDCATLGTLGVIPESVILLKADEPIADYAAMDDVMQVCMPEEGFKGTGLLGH
Summary of the method: as §1

USP5 = molecular target: T4, USP5 (UniProt P45974)
T4 sequence (whole entry): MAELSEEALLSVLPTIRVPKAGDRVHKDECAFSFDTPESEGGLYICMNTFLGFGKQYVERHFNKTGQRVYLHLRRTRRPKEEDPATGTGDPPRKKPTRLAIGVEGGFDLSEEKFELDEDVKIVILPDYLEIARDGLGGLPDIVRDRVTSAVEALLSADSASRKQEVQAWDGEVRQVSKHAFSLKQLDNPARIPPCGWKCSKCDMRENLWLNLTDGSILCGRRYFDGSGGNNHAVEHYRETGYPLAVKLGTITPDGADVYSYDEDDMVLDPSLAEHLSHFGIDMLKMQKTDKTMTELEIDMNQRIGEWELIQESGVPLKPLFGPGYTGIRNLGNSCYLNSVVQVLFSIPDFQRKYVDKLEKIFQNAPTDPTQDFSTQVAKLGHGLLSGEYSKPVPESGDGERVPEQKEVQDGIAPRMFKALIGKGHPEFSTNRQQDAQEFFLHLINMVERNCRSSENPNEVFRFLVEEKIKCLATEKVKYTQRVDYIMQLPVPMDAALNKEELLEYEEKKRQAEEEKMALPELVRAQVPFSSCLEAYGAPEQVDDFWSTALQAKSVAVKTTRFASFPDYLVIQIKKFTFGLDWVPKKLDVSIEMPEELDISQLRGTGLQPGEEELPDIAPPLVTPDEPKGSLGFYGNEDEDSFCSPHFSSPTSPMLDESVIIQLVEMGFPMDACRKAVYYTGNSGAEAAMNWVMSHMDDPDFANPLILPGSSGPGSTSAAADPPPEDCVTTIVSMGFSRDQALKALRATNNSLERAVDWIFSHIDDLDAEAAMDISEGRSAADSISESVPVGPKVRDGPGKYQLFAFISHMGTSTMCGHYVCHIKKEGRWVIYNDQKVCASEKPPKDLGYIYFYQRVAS
Summary of the method: as §1

USP54 = USP54 (UniProt Q70EL1)
Summary of the method: as §1

USP7 = USP7 (UniProt Q93009)
Summary of the method: as §1

USP8 = molecular target: T5, USP8 (UniProt P40818)
T5 sequence (whole entry): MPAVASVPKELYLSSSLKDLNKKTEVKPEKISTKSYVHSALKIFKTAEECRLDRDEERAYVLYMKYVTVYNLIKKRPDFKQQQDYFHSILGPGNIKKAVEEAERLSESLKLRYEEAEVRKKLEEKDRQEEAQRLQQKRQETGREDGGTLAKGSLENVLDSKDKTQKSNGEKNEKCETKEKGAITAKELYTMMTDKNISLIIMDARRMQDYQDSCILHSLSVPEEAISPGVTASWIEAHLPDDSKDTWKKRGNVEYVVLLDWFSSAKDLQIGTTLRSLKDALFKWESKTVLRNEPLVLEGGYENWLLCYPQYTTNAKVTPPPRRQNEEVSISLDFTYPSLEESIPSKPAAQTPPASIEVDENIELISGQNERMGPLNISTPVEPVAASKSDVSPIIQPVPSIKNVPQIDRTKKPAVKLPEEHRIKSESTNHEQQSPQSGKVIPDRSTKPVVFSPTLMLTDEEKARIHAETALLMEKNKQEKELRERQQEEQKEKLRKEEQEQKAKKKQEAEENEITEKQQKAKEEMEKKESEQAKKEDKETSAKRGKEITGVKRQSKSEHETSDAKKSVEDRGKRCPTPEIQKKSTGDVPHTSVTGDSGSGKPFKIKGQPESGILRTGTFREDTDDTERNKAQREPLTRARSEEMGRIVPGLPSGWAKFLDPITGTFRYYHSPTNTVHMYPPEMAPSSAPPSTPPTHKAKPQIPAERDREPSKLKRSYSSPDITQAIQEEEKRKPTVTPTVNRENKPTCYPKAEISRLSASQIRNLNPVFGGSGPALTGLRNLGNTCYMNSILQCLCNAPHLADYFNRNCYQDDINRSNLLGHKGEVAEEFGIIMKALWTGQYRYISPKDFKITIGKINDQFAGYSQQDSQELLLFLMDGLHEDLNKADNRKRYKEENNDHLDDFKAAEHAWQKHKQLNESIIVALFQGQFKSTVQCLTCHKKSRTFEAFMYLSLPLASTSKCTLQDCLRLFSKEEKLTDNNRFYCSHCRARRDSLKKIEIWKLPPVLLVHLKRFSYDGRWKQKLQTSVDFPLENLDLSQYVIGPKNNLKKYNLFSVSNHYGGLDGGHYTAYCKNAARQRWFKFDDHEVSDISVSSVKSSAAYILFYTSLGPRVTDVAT
Summary of the method: as §1

USP9X = USP9X (UniProt Q93008)
Summary of the method: as §1

UniProt O00487 = molecular target: UniProt O00487
Summary of the method: as §1

Measured: log2 ratio of Biotin-Ahx-Ub-VS probe labelling

Chain of USP46 (P62068 whole entry): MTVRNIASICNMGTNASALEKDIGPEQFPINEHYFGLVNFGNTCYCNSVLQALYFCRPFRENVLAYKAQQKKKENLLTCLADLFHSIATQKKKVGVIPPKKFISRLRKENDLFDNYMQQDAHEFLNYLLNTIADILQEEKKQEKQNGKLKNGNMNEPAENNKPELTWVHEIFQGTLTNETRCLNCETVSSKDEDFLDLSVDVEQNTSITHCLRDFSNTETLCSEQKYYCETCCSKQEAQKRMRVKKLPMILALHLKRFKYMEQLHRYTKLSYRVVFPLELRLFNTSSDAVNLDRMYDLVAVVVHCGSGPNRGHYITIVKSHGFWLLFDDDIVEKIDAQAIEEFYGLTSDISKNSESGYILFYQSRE
Chain of USP7 (Q93009 whole entry, looked up): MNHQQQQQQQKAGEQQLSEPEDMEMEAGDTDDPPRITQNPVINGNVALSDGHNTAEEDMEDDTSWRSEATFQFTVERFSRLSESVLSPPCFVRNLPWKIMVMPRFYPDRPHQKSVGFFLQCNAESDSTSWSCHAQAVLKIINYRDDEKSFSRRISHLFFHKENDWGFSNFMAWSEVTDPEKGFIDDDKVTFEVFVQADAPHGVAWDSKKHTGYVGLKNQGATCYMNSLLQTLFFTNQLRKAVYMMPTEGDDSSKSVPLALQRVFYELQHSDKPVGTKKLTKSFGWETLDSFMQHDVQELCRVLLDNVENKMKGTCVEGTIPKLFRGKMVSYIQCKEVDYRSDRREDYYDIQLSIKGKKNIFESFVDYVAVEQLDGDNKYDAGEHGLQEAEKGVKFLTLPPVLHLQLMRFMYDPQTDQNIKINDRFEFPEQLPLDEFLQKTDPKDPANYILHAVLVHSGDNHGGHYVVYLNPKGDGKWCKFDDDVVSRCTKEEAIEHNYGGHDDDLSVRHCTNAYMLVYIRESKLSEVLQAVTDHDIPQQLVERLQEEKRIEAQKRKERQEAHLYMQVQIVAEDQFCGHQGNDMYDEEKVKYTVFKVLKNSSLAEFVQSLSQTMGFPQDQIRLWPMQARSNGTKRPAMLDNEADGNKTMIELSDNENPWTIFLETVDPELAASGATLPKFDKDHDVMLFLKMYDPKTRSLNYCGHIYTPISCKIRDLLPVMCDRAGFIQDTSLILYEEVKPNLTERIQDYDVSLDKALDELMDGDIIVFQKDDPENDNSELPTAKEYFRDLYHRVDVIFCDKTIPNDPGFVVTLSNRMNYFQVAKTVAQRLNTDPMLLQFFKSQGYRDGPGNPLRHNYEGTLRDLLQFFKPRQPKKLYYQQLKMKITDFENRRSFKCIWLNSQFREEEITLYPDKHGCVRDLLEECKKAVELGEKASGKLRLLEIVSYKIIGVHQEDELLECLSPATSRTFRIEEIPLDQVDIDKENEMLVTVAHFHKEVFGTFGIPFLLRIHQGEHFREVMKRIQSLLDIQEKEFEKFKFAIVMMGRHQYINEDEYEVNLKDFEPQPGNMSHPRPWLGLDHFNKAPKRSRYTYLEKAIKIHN
Chain of USP9X (Q93008 whole entry): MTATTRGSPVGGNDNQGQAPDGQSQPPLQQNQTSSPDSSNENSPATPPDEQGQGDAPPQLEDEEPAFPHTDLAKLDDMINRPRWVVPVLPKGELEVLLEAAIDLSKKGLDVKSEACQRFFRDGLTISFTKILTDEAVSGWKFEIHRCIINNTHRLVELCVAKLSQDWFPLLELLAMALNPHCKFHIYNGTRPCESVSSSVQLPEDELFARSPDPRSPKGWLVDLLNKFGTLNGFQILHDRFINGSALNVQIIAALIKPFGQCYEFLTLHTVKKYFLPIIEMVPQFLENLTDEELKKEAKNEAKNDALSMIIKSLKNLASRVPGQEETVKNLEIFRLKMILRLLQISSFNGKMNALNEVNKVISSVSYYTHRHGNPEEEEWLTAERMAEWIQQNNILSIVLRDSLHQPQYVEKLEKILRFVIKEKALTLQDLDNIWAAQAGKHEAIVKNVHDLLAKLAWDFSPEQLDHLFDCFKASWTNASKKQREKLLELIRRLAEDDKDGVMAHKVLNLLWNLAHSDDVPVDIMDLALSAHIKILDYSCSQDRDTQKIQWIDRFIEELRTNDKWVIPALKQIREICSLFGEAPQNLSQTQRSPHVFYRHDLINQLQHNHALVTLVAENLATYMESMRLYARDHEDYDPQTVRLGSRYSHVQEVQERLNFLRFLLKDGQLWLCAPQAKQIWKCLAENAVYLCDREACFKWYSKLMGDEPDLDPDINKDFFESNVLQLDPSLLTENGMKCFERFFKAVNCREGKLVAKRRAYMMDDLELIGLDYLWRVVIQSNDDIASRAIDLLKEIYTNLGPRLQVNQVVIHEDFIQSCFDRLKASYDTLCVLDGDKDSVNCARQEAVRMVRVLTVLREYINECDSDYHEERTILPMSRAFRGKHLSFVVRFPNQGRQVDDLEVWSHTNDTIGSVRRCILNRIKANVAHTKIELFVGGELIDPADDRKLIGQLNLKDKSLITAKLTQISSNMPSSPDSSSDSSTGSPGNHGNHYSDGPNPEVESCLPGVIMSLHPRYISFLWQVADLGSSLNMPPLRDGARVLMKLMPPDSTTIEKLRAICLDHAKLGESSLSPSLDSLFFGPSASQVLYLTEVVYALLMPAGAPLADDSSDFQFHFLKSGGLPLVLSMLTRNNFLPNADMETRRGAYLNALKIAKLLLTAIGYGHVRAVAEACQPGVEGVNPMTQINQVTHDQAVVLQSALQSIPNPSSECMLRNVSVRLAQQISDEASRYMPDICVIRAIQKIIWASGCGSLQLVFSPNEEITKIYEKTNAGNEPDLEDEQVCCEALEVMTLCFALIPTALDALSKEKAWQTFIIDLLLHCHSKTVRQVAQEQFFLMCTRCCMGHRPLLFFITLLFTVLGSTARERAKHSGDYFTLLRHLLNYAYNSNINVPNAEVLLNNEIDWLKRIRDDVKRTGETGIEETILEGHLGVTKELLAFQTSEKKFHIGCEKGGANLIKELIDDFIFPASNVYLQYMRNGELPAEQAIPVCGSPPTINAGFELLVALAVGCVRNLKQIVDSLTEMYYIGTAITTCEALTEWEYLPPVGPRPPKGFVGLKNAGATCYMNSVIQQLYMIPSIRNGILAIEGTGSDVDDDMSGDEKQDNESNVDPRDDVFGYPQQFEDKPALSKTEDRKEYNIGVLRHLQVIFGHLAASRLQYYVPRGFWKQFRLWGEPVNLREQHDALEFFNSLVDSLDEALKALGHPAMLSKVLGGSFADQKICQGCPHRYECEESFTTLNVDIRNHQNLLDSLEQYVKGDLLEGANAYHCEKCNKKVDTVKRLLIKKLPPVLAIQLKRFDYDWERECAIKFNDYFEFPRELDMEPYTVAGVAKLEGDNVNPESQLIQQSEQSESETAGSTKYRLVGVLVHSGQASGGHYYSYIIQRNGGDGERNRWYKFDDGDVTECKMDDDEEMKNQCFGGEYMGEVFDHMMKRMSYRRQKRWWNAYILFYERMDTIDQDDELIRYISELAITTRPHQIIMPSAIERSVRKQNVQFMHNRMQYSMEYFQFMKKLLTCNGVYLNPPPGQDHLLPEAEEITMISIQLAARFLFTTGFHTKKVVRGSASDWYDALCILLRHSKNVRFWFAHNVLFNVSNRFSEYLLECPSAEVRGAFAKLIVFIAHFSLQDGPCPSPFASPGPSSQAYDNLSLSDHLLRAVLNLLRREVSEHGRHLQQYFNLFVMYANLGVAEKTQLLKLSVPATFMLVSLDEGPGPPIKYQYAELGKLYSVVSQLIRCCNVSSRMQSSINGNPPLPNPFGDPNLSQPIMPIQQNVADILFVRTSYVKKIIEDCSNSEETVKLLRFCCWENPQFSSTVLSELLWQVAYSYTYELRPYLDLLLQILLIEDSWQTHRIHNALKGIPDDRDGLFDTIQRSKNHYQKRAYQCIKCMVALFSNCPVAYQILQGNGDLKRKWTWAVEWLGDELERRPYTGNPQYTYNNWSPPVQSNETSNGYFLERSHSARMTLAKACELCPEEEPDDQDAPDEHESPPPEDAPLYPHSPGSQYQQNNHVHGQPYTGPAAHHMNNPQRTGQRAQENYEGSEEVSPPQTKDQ
Chain of UniProt O00487 (O00487 whole entry): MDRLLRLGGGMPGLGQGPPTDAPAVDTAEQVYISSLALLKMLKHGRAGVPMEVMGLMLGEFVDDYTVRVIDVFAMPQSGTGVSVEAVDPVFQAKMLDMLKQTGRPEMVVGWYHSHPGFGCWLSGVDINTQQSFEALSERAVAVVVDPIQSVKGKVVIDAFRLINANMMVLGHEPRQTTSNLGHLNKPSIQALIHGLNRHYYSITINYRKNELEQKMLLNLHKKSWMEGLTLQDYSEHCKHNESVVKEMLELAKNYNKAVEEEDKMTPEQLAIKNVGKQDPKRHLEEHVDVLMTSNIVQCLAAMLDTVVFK

Cc1ccc(N(C(=O)CCl)C2C=CS(=O)(=O)C2)cc1 (stereo not given)
inactive: USP42 0.262 | USP46 -0.055 | USP48 -0.839 | USP5 0.431 | USP54 -0.495 | USP8 0.108 | USP9X 0.0636 | UniProt O00487 0.0368
active: USP47 -1.11 | USP7 -1.19

O=C(CCl)N(C1CCCC1)C1CCS(=O)(=O)C1 (stereo not given)
inactive: USP42 0.228 | USP46 -0.0761 | USP47 -0.442 | USP5 0.124 | USP54 -0.384 | USP7 -0.798 | USP8 0.0542 | USP9X -0.0338 | UniProt O00487 -0.119
active: USP48 -1.18
